Measured values as given in PubChem BioAssay AID1159580 (chemical genetic matrix, 2015).
“And” between values parts separate entries of the source, which are not always exact repeats. Equal values may be shown once. Among all 5,500 compounds or so, about 2,000 (36%) were called active. Roughly 18% stayed inconclusive and do not appear here. Cut-off read from the data, not from the text of the source: active = normalized growth mostly below about 0.91 (no sharp cut-off); inconclusive = no clear call, values can overlap the other calls; inactive = mostly above about 0.92. This is one part of the list.

Test: chemical genetic growth profiling, strain panel (AID 1159580);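 note: tested at 20 µM; growth read once vehicle control cultures reached saturation at 30 °C; 1 = growth at the plate median or of vehicle wells; lower values mean less growth of the strain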
Details: S. cerevisiae deletion strains, growth OD

Measured: normalized growth

CC[C@@]1(O)C(=O)OCc2c1cc1n(c2=O)Cc2cc3cc(O)ccc3nc2-1
inactive: locus YAL021C, strain ccr4, hits give low values 1.05 | locus YAL026C, strain drs2, hits give low values 1.01 | locus YAL030W, strain snc1, hits give low values 1.02 | locus YBL061C, strain skt5, hits give low values 1.01 | locus YBR009C, strain hhf1, hits give low values 0.972 | locus YBR021W, strain FUR4, hits give low values 1.01 | locus YBR023C, strain chs3, hits give low values 1.02 | locus YBR171W, strain sec66, hits give low values 1.02 | locus YBR229C, strain ROT2, hits give low values 1.01 | locus YBR231C, strain swc5, hits give low values 0.98 | locus YBR279W, strain paf1, hits give low values 1.03 | locus YCL011C, strain gbp2, hits give low values 1.02 | locus YCL016C, strain dcc1, hits give low values 1.01 | locus YCL029C, strain bik1, hits give low values 0.992 | locus YCL069W, strain vba3, hits give low values 1.01 | locus YCR088W, strain abp1, hits give low values 1.01 | locus YDL005C, strain med2, hits give low values 1.02 | locus YDL035C, strain GPR1, hits give low values 1.01 | locus YDL040C, strain nat1, hits give low values 1.02 | locus YDL074C, strain BRE1, hits give low values 1 | locus YDL101C, strain DUN1, hits give low values 1.03 | locus YDL185W, strain tfp1, hits give low values 0.996 | locus YDL192W, strain arf1, hits give low values 0.983 | locus YDR001C, strain nth1, hits give low values 0.992 | locus YDR069C, strain doa4, hits give low values 1.01 | locus YDR101C, strain arx1, hits give low values 0.986 | locus YDR137W, strain rgp1, hits give low values 0.997 | locus YDR159W, strain sac3, hits give low values 0.946 | locus YDR162C, strain NBP2, hits give low values 1.02 | locus YDR195W, strain ref2 1.01 | locus YDR297W, strain sur2, hits give low values 0.987 | locus YDR318W, strain mcm21, hits give low values 0.992 | locus YDR334W, strain swr1, hits give low values 1.04 | locus YDR335W, strain msn5, hits give low values 0.997 | locus YDR388W, hits give low values 0.989 | locus YDR392W, strain spt3, hits give low values 0.976 | locus YDR502C, strain sam2, hits give low values 0.973 | locus YEL003W, strain gim4, hits give low values 0.995 | locus YEL037C, strain rad23, hits give low values 1.01 | locus YEL061C, strain CIN8 (second series), hits give low values 1.01 | locus YEL061C, strain CIN8, hits give low values 1.01 | locus YER015W, strain faa2, hits give low values 0.993 | locus YER016W, strain bim1, hits give low values 1.02 | locus YER110C, hits give low values 0.991 | locus YER111C, strain swi4, hits give low values 1.01 | locus YER155C, strain BEM2 (second series), hits give low values 0.972 | locus YER155C, strain BEM2, hits give low values 1.01 | locus YER167W, strain BCK2, hits give low values 1.01 | locus YFR010W, strain ubp6, hits give low values 0.972 | locus YGL078C, strain dbp3, hits give low values 0.99 | locus YGL086W, strain mad1, hits give low values 0.988 | locus YGL167C, strain pmr1, hits give low values 1.01 | locus YGL173C, strain kem1, hits give low values 0.97 | locus YGL227W, strain vid30, hits give low values 1.01 | locus YGL240W, strain doc1, hits give low values 0.947 | locus YGL248W, strain PDE1, hits give low values 1.03 | locus YGL253W, strain hxk2, hits give low values 1 | locus YGR078C, strain PAC10, hits give low values 1.02 | locus YGR135W, strain pre9, hits give low values 0.991 | locus YGR252W, strain gcn5, hits give low values 0.972 | locus YHR013C, strain ard1, hits give low values 1.03 | locus YHR027C, strain rpn1, hits give low values 1 | locus YHR030C, strain SLT2, hits give low values 1.02 and 0.974 | locus YHR079C, strain IRE1 (second series), hits give low values 0.981 | locus YHR079C, strain IRE1, hits give low values 0.952 | locus YHR094C, strain hxt1, hits give low values 0.98 | locus YHR129C, strain ARP1, hits give low values 1.01 | locus YHR142W, strain chs7, hits give low values 1.02 | locus YHR200W, strain rpn10, hits give low values 1.01 | locus YIL066C, strain RNR3, hits give low values 1.01 | locus YIL073C, strain SPO22, hits give low values 0.985 | locus YIL125W, strain kgd1, hits give low values 0.992 | locus YIR030C, strain dcg1, hits give low values 0.981 | locus YJL092W, strain hpr5, hits give low values 0.992 | locus YJL095W, strain BCK1 (second series), hits give low values 1.02 | locus YJL095W, strain BCK1, hits give low values 1.04 and 0.957 | locus YJL115W, strain asf1, hits give low values 0.984 | locus YJL129C, strain trk1, hits give low values 1 | locus YJL134W, strain LCB3, hits give low values 1.02 | locus YJL154C, strain vps35, hits give low values 1 | locus YJL164C, strain tpk1, hits give low values 1.01 | locus YJL166W, strain qcr8, hits give low values 0.99 | locus YJL168C, strain set2, hits give low values 0.989 | locus YJL187C, strain SWE1 (second series), hits give low values 1.02 | locus YJL187C, strain SWE1, hits give low values 1.02 | locus YJR043C, strain POL32, hits give low values 0.993 | locus YJR066W, strain TOR1, hits give low values 0.986 | locus YKL009W, strain mrt4, hits give low values 1.04
